Test results as given in paper PMC7862700, “An all-to-all approach to the identification of sequence-specific readers for epigenetic DNA modifications on cytosine”.

Key:
Experiment in all cases: DAPPL (digital affinity profiling via proximity ligation, sequencing); 10 mM Tris-HCl pH 7.5, 50 mM NaCl, 1 mM DTT, 4% glycerol, room temperature, 30 min; GST-TFs on glutathione beads, 16-mer random dsDNA library, 0.1% formaldehyde crosslink after washing; high values mean tight binding
Conditions in all cases: protein: recombinant; tags: N-terminal GST; dsDNA, one strand shown
[1] = molecular target: T1, FLI1 (Homo sapiens, UniProt Q01543 1-452)
T1 sequence: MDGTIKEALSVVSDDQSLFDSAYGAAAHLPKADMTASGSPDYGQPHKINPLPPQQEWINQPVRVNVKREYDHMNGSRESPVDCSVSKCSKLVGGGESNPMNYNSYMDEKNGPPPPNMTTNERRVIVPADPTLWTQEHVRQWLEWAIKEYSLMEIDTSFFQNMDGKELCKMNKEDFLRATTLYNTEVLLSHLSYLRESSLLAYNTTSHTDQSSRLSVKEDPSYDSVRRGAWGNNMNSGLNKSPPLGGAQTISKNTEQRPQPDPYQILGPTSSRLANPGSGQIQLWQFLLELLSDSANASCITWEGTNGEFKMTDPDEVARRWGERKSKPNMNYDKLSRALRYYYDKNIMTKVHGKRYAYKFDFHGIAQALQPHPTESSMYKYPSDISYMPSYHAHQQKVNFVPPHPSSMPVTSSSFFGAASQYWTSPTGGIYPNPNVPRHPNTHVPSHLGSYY
Summary of the method: (§1)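 Human transcription factors fused to GST were expressed in yeast, captured on glutathione beads, given DNA barcodes and pooled with a GST-only negative control. Pools were incubated with 200 nmole of a 16-mer random double-stranded DNA library in Tris/NaCl/DTT/glycerol buffer at room temperature for 30 min. They were then washed, crosslinked with 0.1% formaldehyde, proximity-ligated (BsaI/T4 ligase, 1 h, 37 °C), PCR-amplified and sequenced on an Illumina NextSeq500. Binding signal is each 6-mer's read frequency for a factor divided by its frequency for the GST control.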

[2] = molecular target: T2, ELK1 (Homo sapiens, UniProt P19419 1-428)
T2 sequence: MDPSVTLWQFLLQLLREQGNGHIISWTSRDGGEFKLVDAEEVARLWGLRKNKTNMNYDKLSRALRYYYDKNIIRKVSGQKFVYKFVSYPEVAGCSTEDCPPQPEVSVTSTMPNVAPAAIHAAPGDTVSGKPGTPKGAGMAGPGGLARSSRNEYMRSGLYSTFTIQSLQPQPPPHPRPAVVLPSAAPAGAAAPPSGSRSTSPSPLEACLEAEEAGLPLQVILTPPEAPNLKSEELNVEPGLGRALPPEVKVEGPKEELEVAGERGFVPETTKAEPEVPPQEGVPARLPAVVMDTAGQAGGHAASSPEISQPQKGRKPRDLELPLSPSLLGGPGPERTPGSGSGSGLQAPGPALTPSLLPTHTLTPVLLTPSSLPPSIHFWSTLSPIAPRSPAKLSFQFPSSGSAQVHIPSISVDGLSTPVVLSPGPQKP
Summary of the method: as §1

[3] = molecular target: T3, GABPA (Homo sapiens, UniProt Q06546 1-454)
T3 sequence: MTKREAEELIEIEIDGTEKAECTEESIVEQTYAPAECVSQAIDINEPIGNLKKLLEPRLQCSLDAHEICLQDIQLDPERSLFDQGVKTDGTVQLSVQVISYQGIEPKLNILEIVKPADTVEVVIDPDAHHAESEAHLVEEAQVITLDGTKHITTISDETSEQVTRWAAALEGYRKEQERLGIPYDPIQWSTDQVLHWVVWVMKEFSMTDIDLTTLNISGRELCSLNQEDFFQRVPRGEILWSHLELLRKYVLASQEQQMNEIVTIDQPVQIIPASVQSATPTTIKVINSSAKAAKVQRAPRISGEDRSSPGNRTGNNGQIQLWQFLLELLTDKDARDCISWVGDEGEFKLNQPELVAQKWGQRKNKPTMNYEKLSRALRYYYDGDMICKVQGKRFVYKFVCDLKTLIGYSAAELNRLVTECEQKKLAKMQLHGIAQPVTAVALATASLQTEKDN
Summary of the method: as §1

[4] = molecular target: T4, ERG (Homo sapiens, UniProt P11308 1-479)
T4 sequence: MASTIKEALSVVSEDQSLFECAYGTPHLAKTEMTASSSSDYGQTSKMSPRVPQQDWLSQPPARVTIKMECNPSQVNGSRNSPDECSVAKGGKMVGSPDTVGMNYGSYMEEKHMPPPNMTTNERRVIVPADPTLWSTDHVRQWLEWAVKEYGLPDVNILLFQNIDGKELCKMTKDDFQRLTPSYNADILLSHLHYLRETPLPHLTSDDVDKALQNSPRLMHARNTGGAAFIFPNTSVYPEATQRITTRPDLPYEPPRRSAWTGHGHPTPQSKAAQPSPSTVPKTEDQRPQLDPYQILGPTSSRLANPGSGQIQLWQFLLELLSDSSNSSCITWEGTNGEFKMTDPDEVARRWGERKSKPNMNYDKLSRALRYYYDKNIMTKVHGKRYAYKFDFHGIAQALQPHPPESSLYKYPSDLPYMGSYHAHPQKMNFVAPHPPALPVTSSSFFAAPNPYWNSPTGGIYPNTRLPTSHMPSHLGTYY
Summary of the method: as §1

[5] = molecular target: ELF1 (Homo sapiens, UniProt P32519 1-619)
ELF1, sequence (P32519 whole entry): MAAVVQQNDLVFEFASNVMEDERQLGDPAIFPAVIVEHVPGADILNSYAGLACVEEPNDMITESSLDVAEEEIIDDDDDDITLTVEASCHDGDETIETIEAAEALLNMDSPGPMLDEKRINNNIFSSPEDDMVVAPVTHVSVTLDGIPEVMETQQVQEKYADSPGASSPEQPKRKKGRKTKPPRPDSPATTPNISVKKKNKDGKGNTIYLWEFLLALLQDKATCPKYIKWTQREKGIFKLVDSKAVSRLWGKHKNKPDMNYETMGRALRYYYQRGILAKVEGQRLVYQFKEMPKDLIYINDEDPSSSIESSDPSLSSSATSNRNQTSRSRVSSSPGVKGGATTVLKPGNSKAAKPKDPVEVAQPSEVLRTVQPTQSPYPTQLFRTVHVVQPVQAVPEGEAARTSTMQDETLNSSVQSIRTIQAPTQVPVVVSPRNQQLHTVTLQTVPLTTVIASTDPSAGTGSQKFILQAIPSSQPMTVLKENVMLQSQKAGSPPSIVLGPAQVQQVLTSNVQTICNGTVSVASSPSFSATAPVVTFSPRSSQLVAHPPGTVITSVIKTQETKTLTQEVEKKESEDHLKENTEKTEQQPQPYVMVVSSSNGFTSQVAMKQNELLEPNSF
Summary of the method: as §1

[6] = molecular target: T5, EHF (Homo sapiens, UniProt Q9NZC4 1-300)
T5 sequence: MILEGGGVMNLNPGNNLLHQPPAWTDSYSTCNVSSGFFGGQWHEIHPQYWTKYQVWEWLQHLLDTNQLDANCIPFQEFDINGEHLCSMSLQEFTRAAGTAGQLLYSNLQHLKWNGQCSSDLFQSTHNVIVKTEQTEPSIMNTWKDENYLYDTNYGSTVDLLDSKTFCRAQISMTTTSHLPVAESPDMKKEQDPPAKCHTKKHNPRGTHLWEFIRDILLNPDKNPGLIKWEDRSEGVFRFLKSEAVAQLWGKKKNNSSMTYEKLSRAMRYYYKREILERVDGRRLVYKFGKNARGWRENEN
Summary of the method: as §1

[7] = molecular target: SPI1 (Homo sapiens, UniProt P17947 1-270)
Summary of the method: as §1

[8] = molecular target: SPIB (Homo sapiens, UniProt Q01892 1-262)
SPIB, sequence (Q01892 whole entry): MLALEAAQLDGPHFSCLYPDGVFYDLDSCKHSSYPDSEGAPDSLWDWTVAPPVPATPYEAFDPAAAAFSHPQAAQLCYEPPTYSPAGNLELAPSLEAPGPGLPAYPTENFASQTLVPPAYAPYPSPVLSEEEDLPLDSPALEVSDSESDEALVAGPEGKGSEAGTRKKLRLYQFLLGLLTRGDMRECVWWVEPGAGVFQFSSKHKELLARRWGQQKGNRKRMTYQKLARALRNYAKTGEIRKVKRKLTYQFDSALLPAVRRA
Summary of the method: as §1

[9] = molecular target: T6, ELK3 (Homo sapiens, UniProt P41970 1-407)
T6 sequence: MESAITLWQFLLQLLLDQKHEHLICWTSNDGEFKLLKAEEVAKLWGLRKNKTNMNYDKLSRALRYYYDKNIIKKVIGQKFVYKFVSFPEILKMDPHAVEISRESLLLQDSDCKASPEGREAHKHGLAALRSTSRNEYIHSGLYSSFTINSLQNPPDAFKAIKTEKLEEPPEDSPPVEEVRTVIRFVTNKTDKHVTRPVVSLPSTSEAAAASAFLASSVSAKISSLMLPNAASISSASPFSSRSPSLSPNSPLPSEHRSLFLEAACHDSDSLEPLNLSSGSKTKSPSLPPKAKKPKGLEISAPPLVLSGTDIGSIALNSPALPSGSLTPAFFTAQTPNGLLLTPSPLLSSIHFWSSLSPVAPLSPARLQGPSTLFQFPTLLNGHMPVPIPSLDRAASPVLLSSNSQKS
Summary of the method: as §1

Sequence | binding signal [1] | binding signal [2] | binding signal [3] | binding signal [4] | binding signal [5] | binding signal [6] | binding signal [7] | binding signal [8] | binding signal [9]
GTAACT | 1.31 fold enrichment (6-mer frequency, TF over GST control) | 1.25 fold enrichment (6-mer frequency, TF over GST control) | 1.22 fold enrichment (6-mer frequency, TF over GST control) | 1.25 fold enrichment (6-mer frequency, TF over GST control) | 1.22 fold enrichment (6-mer frequency, TF over GST control) | 1.21 fold enrichment (6-mer frequency, TF over GST control) | 1.35 fold enrichment (6-mer frequency, TF over GST control) | 1.28 fold enrichment (6-mer frequency, TF over GST control) | 1.11 fold enrichment (6-mer frequency, TF over GST control)
AGGAAA | 1.32 fold enrichment (6-mer frequency, TF over GST control) | 1.28 fold enrichment (6-mer frequency, TF over GST control) | 1.31 fold enrichment (6-mer frequency, TF over GST control) | 1.62 fold enrichment (6-mer frequency, TF over GST control) | 1.27 fold enrichment (6-mer frequency, TF over GST control) | 1.63 fold enrichment (6-mer frequency, TF over GST control) | 1.43 fold enrichment (6-mer frequency, TF over GST control) | 1.49 fold enrichment (6-mer frequency, TF over GST control) | 1.34 fold enrichment (6-mer frequency, TF over GST control)
TTTCTT | 1.42 fold enrichment (6-mer frequency, TF over GST control) | 1.3 fold enrichment (6-mer frequency, TF over GST control) | 1.42 fold enrichment (6-mer frequency, TF over GST control) | 1.37 fold enrichment (6-mer frequency, TF over GST control) | 1.38 fold enrichment (6-mer frequency, TF over GST control) | 1.29 fold enrichment (6-mer frequency, TF over GST control) | 1.37 fold enrichment (6-mer frequency, TF over GST control) | 1.24 fold enrichment (6-mer frequency, TF over GST control) | 1.31 fold enrichment (6-mer frequency, TF over GST control)
AGCCTA | 1.06 fold enrichment (6-mer frequency, TF over GST control) | 1.05 fold enrichment (6-mer frequency, TF over GST control) | 1.12 fold enrichment (6-mer frequency, TF over GST control) | 1.08 fold enrichment (6-mer frequency, TF over GST control) | 1.1 fold enrichment (6-mer frequency, TF over GST control) | 1.04 fold enrichment (6-mer frequency, TF over GST control) | 1.02 fold enrichment (6-mer frequency, TF over GST control) | 1.02 fold enrichment (6-mer frequency, TF over GST control) | 1.12 fold enrichment (6-mer frequency, TF over GST control)
AGTTCC | 2.16 fold enrichment (6-mer frequency, TF over GST control) | 2.17 fold enrichment (6-mer frequency, TF over GST control) | 1.9 fold enrichment (6-mer frequency, TF over GST control) | 2.2 fold enrichment (6-mer frequency, TF over GST control) | 1.95 fold enrichment (6-mer frequency, TF over GST control) | 2.11 fold enrichment (6-mer frequency, TF over GST control) | 2.62 fold enrichment (6-mer frequency, TF over GST control) | 2.36 fold enrichment (6-mer frequency, TF over GST control) | 1.99 fold enrichment (6-mer frequency, TF over GST control)
TACTAG | 1.09 fold enrichment (6-mer frequency, TF over GST control) | 1.09 fold enrichment (6-mer frequency, TF over GST control) | 1.07 fold enrichment (6-mer frequency, TF over GST control) | 1.06 fold enrichment (6-mer frequency, TF over GST control) | 1.11 fold enrichment (6-mer frequency, TF over GST control) | 1.09 fold enrichment (6-mer frequency, TF over GST control) | 1 fold enrichment (6-mer frequency, TF over GST control) | 1 fold enrichment (6-mer frequency, TF over GST control) | 1.05 fold enrichment (6-mer frequency, TF over GST control)
ATTCAG | 1.02 fold enrichment (6-mer frequency, TF over GST control) | 1.11 fold enrichment (6-mer frequency, TF over GST control) | 1.17 fold enrichment (6-mer frequency, TF over GST control) | 1.14 fold enrichment (6-mer frequency, TF over GST control) | 1.09 fold enrichment (6-mer frequency, TF over GST control) | 1.1 fold enrichment (6-mer frequency, TF over GST control) | 1.16 fold enrichment (6-mer frequency, TF over GST control) | 1.02 fold enrichment (6-mer frequency, TF over GST control) | 1.16 fold enrichment (6-mer frequency, TF over GST control)
